The list is not random: actives were taken first. Their share in the collection is about 6%.
D1 PAM: Potentiators of Human D1 Dopamine Receptor: qHTS; D(1A) dopamine receptor (Homo sapiens), P21728; HEK293 TREx D1 cells, calcium flux, dopamine EC20 potentiation; potentiation, % at 10 µM; 360,000 compounds, 0.036% hits; in the data active = potentiation above about 30%; also: 0% is about no effect
Target sequence (P21728 whole entry, looked up): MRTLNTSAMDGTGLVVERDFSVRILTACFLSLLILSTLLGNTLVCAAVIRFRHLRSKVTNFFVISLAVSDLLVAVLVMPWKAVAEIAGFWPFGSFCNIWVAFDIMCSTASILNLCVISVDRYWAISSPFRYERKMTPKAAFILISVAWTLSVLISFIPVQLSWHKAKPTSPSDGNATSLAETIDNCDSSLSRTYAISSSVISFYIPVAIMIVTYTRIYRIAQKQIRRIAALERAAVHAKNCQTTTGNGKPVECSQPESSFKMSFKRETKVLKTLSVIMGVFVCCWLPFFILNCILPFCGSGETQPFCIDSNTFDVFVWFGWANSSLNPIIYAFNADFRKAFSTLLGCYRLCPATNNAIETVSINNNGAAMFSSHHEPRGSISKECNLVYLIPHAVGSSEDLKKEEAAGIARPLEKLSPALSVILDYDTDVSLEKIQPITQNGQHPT
D3 ag: qHTS of D3 Dopamine Receptor Agonist: qHTS; D3R DiscoveRx beta-arrestin cells, luminescence, 90 min; max activation, %; 410,000 compounds, 0.58% hits; AID 652048, 2013; in the data active = max activation above about 30%; also: 0% is about no effect
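Cells at 1500/well, incubated overnight, then treated with pinned compounds (dopamine as control) for 90 min at 37 degrees C. DiscoveRx reagent added for 30 - 60 minutes at room temperature; luminescence read.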
D1 antagonist: Antagonist of Human D 1 Dopamine Receptor: qHTS; D(1A) dopamine receptor (Homo sapiens), P21728; HEK293 TREx D1 cells, calcium flux, dopamine EC80; stronger effect = lower value; activity change, negative = inhibition, % at 10 µM; 360,000 compounds, 3.2% hits; AID 504652, 2011; in the data active = activity change below about -30%; also: % is scaled to controls: 0 for no effect and ±100 for the full control effect
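Antagonism measured as reduced calcium response to an EC80 dopamine addition following 180 s compound pre-read; cells were inducible HEK293 Trex D1 plated overnight at 30 C, read kinetically at 1 cycle/sec.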
DRD3 antagonist: qHTS of D3 Dopamine Receptor Antagonist: qHTS | D3R cells, DiscoveRx beta-arrestin luminescence, antagonist mode; stronger effect = lower value | max response, negative = inhibition, % | 360,000 compounds, 2.5% hits; in the data active = max response below about -50%; inconclusive = no clear call, values can overlap the other calls; also: % is scaled to controls: 0 for no effect and ±100 for the full control effect
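Cells expressing the human receptor were seeded at 1500 cells/well, incubated overnight at 37 degrees C in 5% CO2, then exposed to library compounds with dopamine controls for 90 minutes at 37 degrees C before luminescent detection.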
D1 agonist: Allosteric Agonists of the Human D1 Dopamine Receptor: qHTS. HEK293 T-REx D1 cells, calcium flux, agonist mode. 360,000 compounds, 1% hits. D(1A) dopamine receptor (Homo sapiens), P21728. activation, % at 2 µM; in the data active = activation above about 30%; also: 0% is about no effect
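Agonism was scored from calcium flux recorded over 180 s (1 read/s) after pintool compound addition, following a 10-cycle baseline. Cells were inducible force-coupled HEK293 TREx D1, plated overnight at 30 C and loaded with no-wash calcium dye.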
Active calls of the source: *; ? = inconclusive; · = no result given.

SMILES | D1 PAM | D3 ag | D1 antagonist | DRD3 antagonist | D1 agonist
CCC(Sc1nc(-c2ccccc2F)nc2c1Cc1c(CO)cnc(C)c1O2)C(=O)Nc1cc(C)ccc1C (configuration not stated) | 4 | 6 | -4 | · | 0
CC1CCCN(CCCNC(=O)c2cc3c(Cl)nc4ccccc4c3s2)C1 (configuration not stated) | -8 | -13 | -6 | -65* | 1
CCCNC(=O)C1(C)CCN(Cc2ccc(-c3ccccc3)o2)C1 (configuration not stated) | · | -23 | · | -79* | ·
CC(C)Oc1cc(F)ccc1-c1cc(C(=O)NC2CCCCC2)[nH]n1 | · | -15 | · | ? | ·
CCNC(=O)N1CCN(CCCC(c2ccc(F)cc2)c2ccc(F)cc2)CC1 | -4 | -88 | -73* | -114* | 21
CC1(C)CC(=O)C=C(NC2=CC3OC(c4ccccc4)OCC3OC2=O)C1 (configuration not stated) | -1 | -4 | 6 | -54* | 5
CC(NC(=O)Cn1c(=O)oc2cc(S(=O)(=O)NCc3ccccc3)ccc21)c1ccccc1 (configuration not stated) | -5 | 6 | 5 | · | 4
CCc1ccc(S(=O)(=O)NCc2cccs2)cc1 | -10 | -5 | -21 | -65* | 6
Cc1ccc(C)c(N2CCN(C(=O)c3cc4c(=O)n(Cc5ccco5)ccc4nc3C)CC2)c1 | -3 | -4 | 4 | · | 0
Cc1ccc2c(c1)NC(=O)C(CC(=O)NCCCN1CCN(c3cc(Cl)ccc3C)CC1)O2 (configuration not stated) | -5 | -9 | -22 | -72* | 13
CNc1snc(C)c1C(=O)OCC(=O)N(C)c1ccccc1 | 6 | 2 | 18 | 12 | 4
CN(CC(=O)Nc1cccc(F)c1)C(=O)c1csc2c1CCCC2 | -11 | -21 | -3 | -15 | 33*
CCOc1ccc(CC(=O)NCC(c2cccs2)S(=O)(=O)c2ccc(F)c(C)c2)cc1 (configuration not stated) | 0 | 2 | 10 | · | 4
Cc1cc(N2CCOCC2)n2ncc(-c3ccccc3)c2n1 | -3 | 6 | · | -10 | -2
O=C(COC(=O)CN1C(=O)C2CCCCC2C1=O)NNC(=O)c1ccc(Cl)cc1 (configuration not stated) | -2 | -3 | -13 | -75* | 2
Cn1c(CSCc2ccc(Cl)cc2)nnc1SCC(=O)Nc1nccs1 | -9 | 2 | -49* | 28 | 19
COc1ccc(/C=C/C(=O)c2ccccc2)cc1Cn1nnc2ccccc21 | -2 | -3 | -31* | 5 | 3
O=C(CCCNC(=O)c1ccc(Cl)cc1)NCc1ccccc1Cl | 1 | 2 | 0 | -9 | 0
CCOC(=O)c1c(-c2ccccc2)c2cc(OC)ccc2n1CCCN(C)C | -6 | -21 | -3 | -72* | 31*
O=C1NC(=O)[C@@H]2C3c4ccccc4C=CN3[C@H](C(=O)c3cccs3)[C@H]12 (some centres not stated) | -10 | · | -70* | · | 4
CCCCCCOc1ccc(/C=C/C(=O)Nc2sc3c(c2C(=O)OC)CCC3)cc1OC | 1 | -37 | 7 | · | -2
Cn1c2cc([N+](=O)[O-])sc2c2cnn(Cc3ccccc3F)c(=O)c21 | 3 | · | -3 | · | 1
O=C(c1cccs1)c1ccc(-c2cccs2)s1 | -2 | -9 | -38* | ? | 70*
O=C(Nc1ccccc1)c1ccc(-c2ccccc2)s1 | -2 | 5 | -12 | 3 | 51*
Oc1ccc(Br)cc1CNc1cccc2cccnc12 | -30 | -10 | -13 | ? | 0
SMILES | D1 PAM | D3 ag | D1 antagonist | DRD3 antagonist | D1 agonist
COc1ccccc1NC(=S)N(CCN1CCOCC1)Cc1ccccc1F | -2 | 1 | 4 | 4 | 2
CN1CCC(N(C)C(=S)Nc2ccc(F)cc2)CC1 | -3 | 2 | -8 | 23 | 2
COc1cccc(Cn2ncc3c4sc(C)cc4n(C)c3c2=O)c1 | -5 | · | 10 | · | 7
O=c1c2cnn(-c3ccccc3)c2ncn1Cc1cccnc1 | -3 | 1 | 1 | -5 | 2
CCCn1nc(C(=O)Nc2cccc(S(=O)(=O)N3CCOCC3)c2)c2ccccc2c1=O | · | -2 | · | 23 | ·
CC(C)c1nn2c(=O)cc(COC(=O)c3ccc(NC(=O)CCc4ccccc4)cc3)nc2s1 | 0 | 11 | -18 | · | 4
CCCCN(Cc1cc2cc(C)ccc2[nH]c1=O)C(=O)c1cccc(Cl)c1 | 5 | 9 | 19 | · | 0
COc1cccc(C(=O)N(Cc2ccccc2)Cc2cc3cc4c(cc3[nH]c2=O)OCCO4)c1 | -5 | 33* | -10 | 32 | 0
CCN(CC)C(=O)CSc1nc(-c2ccc(C)cc2)nc2c1Cc1c(CO)cnc(C)c1O2 | 0 | 10 | 3 | · | 1
CC(=O)c1ccc(OC2(C)CCN(Cc3ccc4c(c3)OCCO4)C2)cc1 (configuration not stated) | · | -10 | · | -69* | ·
O=C(NCc1ccccc1Cl)c1ccc(CS(=O)Cc2ccc(Cl)cc2)o1 (configuration not stated) | 6 | 0 | -46* | 2 | 3
N/C(=N\OC(=O)c1cc(Cl)ccc1Cl)c1cccnc1 | -13 | 1 | -57* | 9 | 1
O=C(Nc1cccc(-c2cn3ccccc3n2)c1)c1cc2ccccc2oc1=O | 3 | -13 | -35* | -19 | 0
O=S(=O)(c1ccccc1)c1nc(-c2ccccc2Cl)oc1NCCN1CCOCC1 | 1 | -14 | 1 | -22 | 9
CC(C)c1ccc(OCC(=O)NCC(c2ccc(Cl)cc2)N2CCOCC2)cc1 (configuration not stated) | 0 | -3 | 4 | · | -2
COc1ccc(-c2cc(-c3nnc(COC(=O)C4CC4C)o3)c3ccccc3n2)cc1OC (configuration not stated) | -4 | 50* | -7 | 34 | 13
NC(=O)CC(NC(=O)Cc1cccc2ccccc12)c1ccc(N2CCC(N3CCCCC3)CC2)c([N+](=O)[O-])c1 (configuration not stated) | -2 | 0 | 0 | 0 | 1
Cc1onc(-c2c(F)cccc2Cl)c1C(=O)N1CCc2ccccc21 | 5 | 34* | 3 | 7 | 1
COc1ccc(NC(=O)NCCN2CCN(c3cccc(Cl)c3)CC2)cc1 | -8 | -10 | -61* | -58* | 22
CC1CCN(CC(=O)Nc2ccc(Cl)cc2[N+](=O)[O-])CC1 | 5 | 2 | -1 | -10 | 2
CCCCn1nc2cc(C(=O)NCCc3cccs3)ccc2c1OCC | -11 | 0 | -67* | 9 | 1
CCOC(=O)c1cc(-c2ccc(OC)c(S(=O)(=O)NC3CCCCC3)c2)on1 | -5 | -9 | -26 | · | 6
C=CCNCCOc1ccccc1-c1ccccc1 | -9 | -17 | -18 | -64* | 20
